Screens: PubChem BioAssay, several laboratories
Mtb FBA inh: Mtb FBA enzyme inhibitors, primary screen, biochemical, fluorescence, strain H37Rv. purified M. tuberculosis FBA, fluorescence read-out. inhibition, % at 1 µM. hit rate 2.3% among 360,000. AID 588726, 2011; in the data active = inhibition above about 27%;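 also: 0% = vehicle and 100% = reference inhibitor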
Mtb UGM inh: M. tuberculosis UGM enzyme inhibitors, primary screen, biochemical, fluorescence polarization, single point; UDP-galactopyranose mutase (Mycobacterium tuberculosis (strain ATCC 25618 / H37Rv)), …; purified UGM, fluorescence polarization probe displacement; inhibition, % at 10 µM; hit rate 0.06% among 320,000; AID 504406, 2011; in the data active = inhibition above about 10%, passing the limit was not always enough
Target sequence (P9WIQ1 whole entry, looked up): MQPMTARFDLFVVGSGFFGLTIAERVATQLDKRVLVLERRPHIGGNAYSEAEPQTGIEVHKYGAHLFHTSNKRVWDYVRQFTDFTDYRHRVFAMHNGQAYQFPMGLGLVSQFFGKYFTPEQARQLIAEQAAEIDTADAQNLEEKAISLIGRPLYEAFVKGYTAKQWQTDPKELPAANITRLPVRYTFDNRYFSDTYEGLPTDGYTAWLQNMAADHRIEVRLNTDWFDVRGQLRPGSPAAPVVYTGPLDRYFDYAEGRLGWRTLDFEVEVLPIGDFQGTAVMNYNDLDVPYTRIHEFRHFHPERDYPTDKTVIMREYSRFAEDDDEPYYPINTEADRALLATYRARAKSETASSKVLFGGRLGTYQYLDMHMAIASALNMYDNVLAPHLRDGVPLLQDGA
Mtb hypoxia rep: PubChem AID 1159583. M. tuberculosis hypoxia-regulated fluorescent reporter, fluorescence. fluorescence inhibition, % (test concentration not listed). hit rate 0.1% among 300,000; in the data active = fluorescence inhibition mostly above about 23%, no sharp cut-off; inactive = mostly below about 17%
GDH-TPI counter: GDH-TPI coupling enzyme inhibitors, primary screen, artefact control for M. tuberculosis FBA inhibitor project, biochemical, absorbance, full deck; GDH-TPI coupled enzyme counterscreen, NADH absorbance; inhibition, % at 4.8 µM; hit rate 1.2% among 360,000; in the data active = inhibition above about 30%;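 also: 0% = DMSO wells and 100% = wells lacking the enzyme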
Rv3671c inh: Rv3671c serine protease inhibitors, primary screen, biochemical, fluorescence polarization, M. tuberculosis H37Rv; P9WHR9; inhibition, % at 5.96 µM; hit rate 0.048% among 320,000; AID 2606, 2010; in the data active = inhibition above about 38%;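 also: extracellular domain of Rv3671c used as enzyme; 0% = enzyme with DMSO and 100% = no enzyme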
FadD28 FP inh: inhibitors of FadD28 bisubstrate probe binding, primary screen, biochemical, fluorescence polarization, single point; Mycobacterium tuberculosis FadD28 fatty-acid-AMP ligase; inhibition, % at 12.5 µM; hit rate 0.22% among 360,000; in the data active = inhibition above about 8.5%, passing the limit was not always enough
* marks the source's active call; other numbers are inactive results; / = no result given; + = active, no number. A selection: hits, their analogues and other compounds. The true share with any hit is near 3.5%.

SMILES | Mtb FBA inh | Mtb UGM inh | Mtb hypoxia rep | GDH-TPI counter | Rv3671c inh | FadD28 FP inh
O=C(O)c1cccc(-c2ccc(/C=c3/sc4nc5ccccc5n4c3=O)o2)c1 | -1.0 | -5.0 | / | -4.3 | 4.9 | 6.7
Cc1ccc(-c2cc(C(=O)NN=Cc3ccco3)[nH]n2)cc1 | / | / | 23.8 | / | / | /
S=C(NCCN1CCOCC1)N/N=C/c1cccs1 | 3.0 | 3.1 | / | 34.7* | -7.4 | -2.9
O=C(O)c1ccc(O)cc1O | 0.0 | 0.4 | -3.6 | 4.2 | 6.1 | -2.9
CCCOc1ccc(C(O)=C2C(=O)C(=O)N(CCN(C)C)C2c2ccco2)cc1 (stereo not given) | / | / | 12.9 | / | / | /
Cc1cccc(C(N)=NOC(=O)c2ccco2)c1 | / | / | 7.0 | / | / | /
COc1cc(OC)c2cc(C(=O)NN=Cc3ccccc3O)[nH]c2c1 | / | / | 13.3 | / | / | /
Oc1oc(-c2ccccc2)nc1/C=N/c1ccccn1 | 2.2 | 1.6 | / | 26.7 | 2.6 | -3.3
CC12CCC(C(=O)Nc3ccccc3)(CC1=NO)C2(C)C (stereo not given) | / | / | 2.1 | / | / | /
C=CCOc1ccc(/C=C2\C(=N)N3N=C(S(=O)(=O)CC)SC3=NC2=O)cc1OC | 5.8 | 1.0 | 47.6* | 14.0 | -3.7 | -2.3
COc1ccc(/C=N/Nc2nnc(-c3ccccc3)c(=O)[nH]2)cc1 | -4.0 | 0.7 | / | 35.4* | 3.2 | -1.4
CCOC(=O)Nc1ccc2c(CN3C(=O)NC4(CCCC4)C3=O)cc(=O)oc2c1 | + | / | -0.2 | 22.8 | / | -2.7
COc1ccc2[nH]c3c(NCCN4CCCCC4)ncnc3c2c1 | 24.6 | 0.7 | 5.1 | 14.7 | 3.4 | 0.6
CN(C)c1ccc(C=NO)cc1 | / | / | 8.8 | / | / | /
CCn1c(=NC(=O)c2ccco2)sc2cccc(F)c21 | 3.0 | -1.3 | / | 51.2* | -9.9 | -1.9
C=CCNc1nnc(-c2ccncc2)s1 | 181.0* | -1.3 | / | 11.5 | 4.6 | -3.0
COc1cc2cc(Oc3ccc4ccc(=O)oc4c3)c(=O)oc2cc1OC1OC(COC(=O)CC(C)(O)CC(=O)O)C(O)C(O)C1O (stereo not given) | 26.1 | 3.0 | / | 32.4* | 3.5 | -5.5
COc1ccc(CC(=O)c2ccc(O)cc2O)cc1 | 2.5 | -0.6 | / | 43.1* | 5.7 | -1.5
Cc1c(OCC(=O)N2CCC(C(N)=O)CC2)ccc2c3c(c(=O)oc12)CCCC3 | 17.6 | 0.5 | / | 9.8 | 7.2 | -4.5
CC(C)(C)OC(=O)NCCCCC(NC(=O)c1nc[nH]c1C(=O)NC(CCCCNC(=O)OC(C)(C)C)C(=O)OC(C)(C)C)C(=O)OC(C)(C)C (stereo not given) | / | / | 1.9 | / | / | /
O=c1[nH]ncc(N/N=C\c2cccnc2)c1Cl | 1.8 | -0.8 | / | 42.6* | 3.1 | -1.5
COc1ccc(NC(=O)CCC(=O)NN=Cc2cccnc2)cc1 | / | / | -0.2 | / | / | /
CC(CCN1C(Nc2ccccc2)=NCC1Cc1ccccc1)c1ccccc1 (stereo not given) | / | / | 2.9 | / | / | /
O=c1c2c([nH]c3ccccc13)CCCCC2 | -0.8 | 0.5 | -5.1 | 6.2 | -9.2 | -0.5
Cc1cc(C)c(C(=O)/C=C/c2cccs2)c(=O)[nH]1 | -3.9 | -0.6 | 10.2 | 16.0 | -0.6 | -2.1
Cc1[nH]nc2c1C(c1ccc(N(C)C)cc1)C1=C(CC(C)(C)CC1=O)N2 (stereo not given) | -0.6 | 2.7 | -2.6 | -0.3 | -1.0 | -1.0
O=C(CCCN1C(=O)/C(=C\c2ccco2)SC1=S)Nc1ccc(O)cc1C(=O)O | 6.5 | -0.1 | / | 9.6 | -23.4 | 39.5*
Fc1ccc2c(c1)[C@H]1OCC[C@H]1[C@@H](c1ccco1)N2 | 18.5 | -2.9 | 16.1 | -0.6 | -1.1 | -1.4
COc1ccc(-c2nc(C#N)c(N3CCOCC3)o2)cc1OC | + | -2.0 | -7.3 | 11.8 | 4.0 | -4.5
CC(=O)Nc1ccc(S(=O)(=O)Nc2nc3ccccc3nc2N2CCc3ccccc3C2)cc1 | 12.1 | -2.1 | 3.6 | 22.2 | -32.3 | -2.0
